Source: PubChem (National Center for Advancing Translational Sciences (NCATS))
SW480 rereplic – A quantitative high throughput screen for small molecules that induce DNA re-replication in SW480 colon adenocarcinoma cells | Potency, µM (titrated, usually from 46.1 µM), inactives show top-dose re-replication activation, usual class: activators | SW480 DNA re-replication, Hoechst DNA content imaging, 48 h | hit rate 1.8% among 340,000; note: % of control where 0% means no effect; nearly all actives have a fitted effect of over 55% in size
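Image-based DNA-content assay: after two days of treatment, nuclei were labelled with the DNA dye Hoechst and imaged, and hits were compounds raising the count of nuclei showing high fluorescence intensity.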
MCF10A rereplic – A quantitative high throughput screen for small molecules that induce DNA re-replication in MCF 10a normal breast cells; MCF 10A DNA re-replication, Hoechst nuclear intensity, 48 h; Potency, µM (doses to about 46.1 µM), for inactives: top-dose activity, positive = re-replication, usual class: activators; hit rate 2.9% among 350,000; note: % of control where 0% means no effect; nearly all actives have a fitted effect of over 50% in size
KB-V1 MDR tox – qHTS assay for MDR1-selective chemotherapeutics: Primary screen using the drug-selected MDR subline cells KB-V1 | KB-V1 MDR cells viability, CellTiter-Glo, 72 h | Potency, µM (series often up to 46.1 µM), usual class: cytotoxic | hit rate 3.4% among 400,000; note: % is set by controls: 0 for no effect and ±100 for the full control effect; nearly all actives have a fitted effect of over 60% in size
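KB-V1, DMEM (no phenol red) + 10% FBS; cpd pin-transferred, titration series; 72 h, 37 degrees C; CellTiter-Glo, luminescence. Data normalized, curve-fit.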
KB-3-1 tox – qHTS assay for MDR1-selective chemotherapeutics: Primary screen using the parental adenocarcinoma cell KB-3-1; KB-3-1 viability, CellTiter-Glo ATP luminescence, 72 h; Potency, µM (top dose mostly 46.1 µM), usual class: cytotoxic; hit rate 1.4% among 400,000; note: % is set by controls: 0 for no effect and ±100 for the full control effect; nearly all actives have a fitted effect of over 60% in size
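72 h, 37 °C compound treatment of KB-3-1 parental cells; CellTiter-Glo added, 10 min, luminescence read. Data corrected against DMSO-only plates and normalized before curve fitting.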
PINK1 modulator – A Quantitative High throughput Screen to Identify Chemical Modulators of PINK1 Expression. PINK1 immunofluorescence, high-content cytometry, 24 h. Potency, µM (highest dose often 76.6 µM), without a hit: at the highest dose activation (PINK1 increase), hits mostly activators. hit rate 0.2% among 410,000. AID 624263, 2012; active = well fitted activation curve with a large enough effect; inconclusive = small, poorly fitted or top-dose-only effect; cell line not stated here; note: % of control where 0% means no effect; nearly all actives have a fitted effect of over 65% in size
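A stable cell line was treated with compounds at 5 concentrations for 24 hours, with CCCP as control. PINK1 levels and mitochondrial localization were measured by immunofluorescence with mitochondrial, cell and nuclear markers after fixation, read by laser-scanning cytometry.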
Active calls of the source: *; i = inactive; ? = inconclusive; nt = no result shown; [ ] = remark or other dose. The list is not random: actives were taken first. Their share in the collection is about 6.7%. Unless noted, calls come from the whole dose curve; as a rule, active = well fitted curve in the direction sought with a large enough effect; inconclusive = small, poorly fitted or top-dose-only effect, or another doubt; inactive = no such curve, though single readings can be large; an effect the other way counts as inactive or inconclusive. Potency is the fitted concentration of half-maximal effect.

SMILES	SW480 rereplic	MCF10A rereplic	KB-V1 MDR tox	KB-3-1 tox	PINK1 modulator
COCCNc1nc(Nc2ccc(C)cc2C)c2sccc2n1	nt	nt	5.17µM*	5.17µM*	1.5%
COc1cc(OC)cc(C(=O)NCCc2csc(-c3cccc(C)c3)n2)c1	nt	nt	nt	nt	1.5%
CN(C)CCOc1ccc2c(c1)C(=O)C(=Cc1ncc([N+](=O)[O-])n1C)C2	nt	nt	3.66µM*	?	1.6%
COC(=O)c1ccccc1NC(=O)Cn1cnc2c(cnn2-c2ccccc2)c1=O	-5.2%	-6.8%	6.51µM*	i	5.6%[38.3 µM]
CC(=NNC(=O)COc1cccc(C)c1)c1cccnc1	-4.4%	3.8%	16.4µM*	i	-0.4%
O=C1c2cccc3cccc(c23)C(=O)N1c1nccs1	-10.0%	0.4%	i	i	-8.6%[38.3 µM]
O=C(Oc1ccc(Cl)c2cccnc12)c1cccc([N+](=O)[O-])c1	nt	3.66µM*	i	i	1.9%
CCOC(=O)c1c(NC(=O)CSc2nc3cc(Cl)ccc3s2)sc(C(C)=O)c1C	-4.1%	1.5%	nt	nt	nt
COc1ccc(CNC(=O)c2noc3c2CCCCC3)cc1	-23.3%	5.7%	i	i	-2.5%[38.3 µM]
CCCCNC(=O)C1(C)CCN1C(=O)c1ccc2sccc2c1 (configuration not stated)	nt	nt	i	i	0.5%
COc1ccccc1NC(=O)CSc1nnnn1-c1ccccc1OC	-32.6%	0.651µM*	i	i	4.7%
COc1ccc(N2CCN(C(=O)CC34CC5CC(CC(C5)C3)C4)CC2)c([N+](=O)[O-])c1	4.0%	?	18.4µM*	?	26.1%
O=C(c1ccccc1)c1ccc(N2CCOCC2)c(F)c1	-2.0%	-6.0%	20.6µM*	i	-0.8%[38.3 µM]
CC(C)COc1nc2ccccc2nc1C(C#N)C(=O)NC1CCCCC1 (configuration not stated)	1.7%	5.8µM*	i	i	4.9%
CCOC(=O)/C=c1\s/c(=C\c2ccc3cc(OC)ccc3c2)c(=O)n1CC(=O)NCc1ccc2c(c1)OCO2	4.9%	17.8%	?	18.4µM*	20µM*
COc1cc(OC)cc(-c2sc3ccc(OC)cc3c2-c2ccc(OCCN3CCCCC3)cc2)c1	?	18.4µM*	i	i	-1.0%
O=C1C(C=NCc2ccncc2)=C(O)c2ccccc21	-8.1%	0.0%	i	i	-0.9%
CC(C)Oc1cc(F)ccc1-c1cc(C(=O)NC2CCCCC2)[nH]n1	nt	nt	i	i	1.1%
O=C(CSc1nc(-c2ccccc2)cn1-c1ccccc1F)Nc1ccc(F)cc1	nt	nt	i	i	2.2%
COc1cccc2c1C(=O)c1c(O)c3c(c(O)c1C2=O)CC(O)(C(C)=O)CC3OC1CC(N(C)C)C(O)C(C)O1 (configuration not stated)	?	-0.9%	7.31µM*	?	-6.8%
Cc1ccc(CNC(=O)CN2C(=O)C3CCCCN3c3ccc(C(=O)N(C)C)cc32)cc1 (configuration not stated)	nt	nt	i	i	7.1%
CC[C@]12C(=O)N(C)C[C@H]([C@@H]3C(=O)N(Cc4ccccc4)C(=O)[C@@H]31)N2C(=O)c1ccc(C(F)(F)F)cc1	12.7%	28.5%	i	i	2.0%
OCC1(Cc2cccc(C(F)(F)F)c2)CCN(Cc2cc(F)cc(F)c2)CC1	?	23.1µM*	?	?	-2.1%
Cc1nc(OCC(=O)c2ccc(Cl)cc2)c(C#N)c2c1COC(C)(C)C2	20.6µM*	4.61µM*	i	i	5.0%
CCCCN(C(=O)c1ccc([N+](=O)[O-])s1)c1c(N)n(CC(C)C)c(=O)[nH]c1=O	12.7%	9.6%	i	i	3.0%
SMILES	SW480 rereplic	MCF10A rereplic	KB-V1 MDR tox	KB-3-1 tox	PINK1 modulator
O=C(c1cc([N+](=O)[O-])ccc1N1CCOCC1)N1CCCCC1	-5.2%	3.1%	i	?	-1.7%
Cc1cc(C(=O)N2CCC2(C)C(=O)Nc2cccc3c2CCCC3)nn1C (configuration not stated)	nt	nt	i	i	-0.5%
CCOc1ccccc1-c1nc2c([nH]1)c(=O)n(C)c(=O)n2C	19.0%	1.6%	10.3µM*	?	-1.0%
Cc1c(Cc2ccccc2)c(=O)n2c([nH]c3ccccc32)c1C#N	-16.1%	13.7%	13µM*	?	?
Cn1nc(-c2ccc(N3CCOCC3)c(NS(=O)(=O)c3ccc(Cl)cc3)c2)c2ccccc2c1=O	-2.2%[9.22 µM]	?	?	?	1.6%
CCOc1cccc(C(=O)Nc2cccc(-c3nnc(-c4ccc(C)cc4)o3)c2)c1	0.7%	3.66µM*	?	13µM*	-2.6%
CCn1c(SCC(=O)Nc2ccccc2)nc2c1c(=O)n(C)c(=O)n2C	0.2%	1.4%	i	i	22.3%[38.3 µM]
Cc1sc(NC(=O)c2ccco2)nc1-c1ccc2c(c1)CC(C)N2C(=O)C1CC1 (configuration not stated)	6.31µM*	5.01µM*	?	?	2.4%[38.3 µM]
CCCCNC(=O)C1C(c2ccc(C(F)(F)F)cc2)=Nc2ccccc2N1C(=O)c1cccc(C(F)(F)F)c1 (configuration not stated)	nt	nt	i	i	nt
CC1=NNC(=O)/C1=C\c1cn(-c2ccccc2)nc1-c1cccs1	4.11µM*	2.59µM*	i	i	-1.3%
CC(=O)Nc1ccc(NC(=O)c2ccc(NS(=O)(=O)c3cc(C(C)(C)C)cc(C)c3C)cc2)cc1	1.1%	18.4µM*	i	i	0.5%
COc1ccc(NC(=O)C[C@H]2C(=O)N(c3ccccc3)C[C@@H]2Cc2ccccc2)cc1	nt	nt	14.6µM*	i	1.8%
CCCOc1ccc(C(=O)Nc2nc(C)c(Cc3ccc4c(c3)OCO4)s2)cc1	?	?	i	?	-1.8%
NNC(=O)/C(=C\c1ccco1)NC(=O)c1ccco1	?	20.6µM*	i	i	14.4%
Cc1cc(C)c(S(=O)(=O)N2CCN(C(=O)CCOc3ccccc3C)CC2)c(C)c1	-5.8%	0.0%	5.17µM*	?	0.2%
COc1cc(C2C(C(=O)Nc3ccccc3)=C(C)Nc3nnnn32)cc(OC)c1OC (configuration not stated)	nt	nt	i	i	3.1%
CCCCN(Cc1ccccc1)S(=O)(=O)c1cc(Br)cc2c1N(C(C)=O)C(C)C2 (configuration not stated)	-1.0%	2.4%	20.6µM*	i	-0.1%[38.3 µM]
O=S1(=O)N=C(Nc2ccc(N3CCOCC3)cc2)c2ccccc21	-8.7%	-0.6%	i	i	?
CCOC(=O)c1sc(NC(=O)c2ccc(S(=O)(=O)N(CC)CC)cc2)nc1C	5.5%	7.1%	i	i	6.5%
Cc1c(CNC2CCCCC2)c(C(=O)O)c(C)n1Cc1c(F)cccc1Cl	nt	nt	?	i	-1.2%
COc1ccc(NC(=O)c2ccc(S(=O)(=O)N3CCCC3)cc2)cc1OC	-25.7%	17.4%	i	i	-1.5%
O=C(Nc1ccccc1)c1snc2c(=O)[nH]cnc12	-120.7%	-3.3%	4.11µM*	?	-2.5%
Cn1cc(C(=O)N/N=C/C=C/c2ccccc2)ccc1=O	-0.4%	-4.2%	i	i	1.8%
COc1ccc([C@H]2C[C@@H](n3cc(C4CC4)nn3)[C@H](O)CN2CC2CCCCC2)cc1	nt	nt	?	16.4µM*	29.0%
